Source: the supplement of paper PMC3334620
Whole data set: some 33,000 sequences, median “E-score (-0.5 to 0.5)” near -0.016, cut for the highest 2% near 0.32. This excerpt belongs to a sample that is enriched for the highest values.

target: T1, Stp1 (UniProt B3LFK1); assay: PBM E-score (8-mer binding enrichment) (E-score (-0.5 to 0.5)); higher = stronger / more preferred TF binding; settings: protein concentration: 200 nM; construct: GST-full length
T1 sequence: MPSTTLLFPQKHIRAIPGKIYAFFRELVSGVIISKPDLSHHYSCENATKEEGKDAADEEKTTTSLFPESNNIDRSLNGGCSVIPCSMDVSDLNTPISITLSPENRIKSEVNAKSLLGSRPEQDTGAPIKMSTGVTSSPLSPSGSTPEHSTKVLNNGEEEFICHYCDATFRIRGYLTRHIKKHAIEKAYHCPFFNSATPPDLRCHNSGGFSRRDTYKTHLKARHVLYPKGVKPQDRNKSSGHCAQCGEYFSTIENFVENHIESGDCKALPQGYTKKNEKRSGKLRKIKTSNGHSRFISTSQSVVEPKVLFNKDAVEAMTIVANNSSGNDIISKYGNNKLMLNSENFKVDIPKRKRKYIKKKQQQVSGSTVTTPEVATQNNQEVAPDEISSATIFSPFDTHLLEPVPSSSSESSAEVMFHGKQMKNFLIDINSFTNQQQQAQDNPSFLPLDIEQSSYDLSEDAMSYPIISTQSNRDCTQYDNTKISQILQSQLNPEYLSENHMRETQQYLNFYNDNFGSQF
Procedure: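 Universal 'all 10-mer' protein binding microarrays (Agilent AMADID 015681) probed with GST-tagged S. cerevisiae TFs (full-length or DBD) made by in vitro transcription/translation (PURExpress), about 100-200 nM. Bound TF was detected with fluorescent anti-GST. Each ungapped 8-mer (which stands for itself and its reverse complement) is scored by the PBM enrichment score (E-score), a modified Wilcoxon-Mann-Whitney statistic from -0.5 to +0.5, computed with the Universal PBM Analysis Suite. Scale: above 0.35 generally sequence-specific binding.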

Sequence	PBM E-score
ACTAAAGT	-0.0712
CCAGGTGC	-0.187
CGACTCGA	-0.115
CGATCAGA	-0.053
ACCACGGA	-0.0752
CCGGTAGG	0.0318
AGGGCGAC	0.015
GAGTAGAC	0.0184
AGTTTGTC	-0.0407
AGGGCGAA	-0.0283
CCCGGCCG	-0.152
ACGGCTGA	0.147
CCGTACGC	0.327
AAAAGCCC	-0.145
AGACGGCT	0.343
ATCCGTGC	0.41
CAACCTGG	-0.101
GACGGCAC	0.453
GATGCGGC	0.47
CCTGCCGC	0.226
CCGCCTAC	-0.0313
CGGCTCAA	0.351

Sequence	PBM E-score
AGGCCGCG	0.244
CTGTGATC	-0.0819
AAGGACCG	-0.117
CAAAAGCC	0.121
ACGTGCGC	0.165
GGCCTCAC	-0.00507
GCTTCATA	0.0285
GCCGCTCA	0.381
CAACCAGA	0.0587
GAGCCGGA	0.0514
ACGTTTAA	0.12
ACGGATAC	0.249
CCACCCGG	-0.218
TGGGCACA	0.135
GAGGCCGC	0.095
AAAAGAAC	0.0475
GTGAGCAC	-0.066
GCGATGCC	0.319
ACGGTGCA	-0.00717
ACAGTCGA	-0.262
GCGTTGAA	0.138
ACGCCGCA	0.476

Sequence	PBM E-score
ACCTGGAT	-0.266
AAAGTGCC	0.201
AGTGCCTA	0.21
AGCATGCG	0.016
ACGTGCCA	0.148
GCCTCTCC	0.0401
ATCTCCTC	-0.209
AACCGTGG	-0.00732
TCCGCGGA	0.0517
CCGGCCGC	-0.018
GAGGCACC	0.239
CCGCCGCC	0.194
AACAACCA	0.0647
CGACAGCC	-0.0511
CCCGCCGC	0.332
ACGCGGAC	0.0606
CGGCGTAG	0.335
GCGGCCGC	0.373
AAACGCCC	0.231
ATTCAAAC	0.11
ACGTATAA	0.113
ACTACGGA	-0.0355

Sequence	PBM E-score
AAAGTATC	0.118
AGACGGCC	0.121
CGGACGTC	-0.00174
ACGCGCTG	0.119
ACGTTTAT	0.0901
CCCGCCGA	-0.0885
ACCGACGA	-0.0695
AATAAGCC	0.0484
AACACGGC	0.449
AAAAGCCT	-0.0406
AACGCCGG	0.0903
CAGAGCCC	-0.0943
AGATGCAA	-0.0126
AGTGCCCA	0.0772
ACTGCGGA	0.0949
CCCTGATC	-0.255
CCGCGCTA	0.289
TAGCCGGA	-0.0486
CCTACATC	-0.191
AAAGCACG	0.0591
CAGGGCGC	0.363
CCAACGGC	0.316

Sequence	PBM E-score
GGATGTGA	-0.084
GCCACGCC	0.267
AAAAAGGC	0.249
CACATCGC	-0.115
CGGCATTC	0.441
AGCGCCCG	-0.00709
ACGGCAAA	0.45
CACGCCGG	-0.0191
CCCCGTCA	-0.177
ATTCTTCG	0.00242
AGATAGTA	0.0718
CACAGTAA	0.209
GCGCGCGC	0.396
ACTCGCTG	0.0353
AATGCCGT	0.485
CGCGCAAA	0.198
CGCGAGGA	-0.0281
AAAGTTAA	0.102
AGAGGCAT	0.242
CCGAACGG	0.334
GCCTCGTA	0.346
CCGACTTA	0.0516
